Test results from PubChem BioAssay (NCATS).
Inconclusive results are not listed. Entries that show only a call come without a potency. A number with no mark means an inactive call. Calls of active or inactive are those of the source. Calls come from the whole dose curve; tested in HEK293 reporter line.

Assay: qHTS for Inhibitors of the Functional Ribonucleoprotein Complex (vRNP) of Lassa (LASV) Arenavirus: LASV Primary Screen - GLuc reporter signal (AID 1347082); note: nearly all actives have a fitted effect of over 60% in size
Conditions: LASV minigenome vRNP, Gaussia luciferase reporter; series mostly up to 57.5 µM

Q: For `CC(C)C[C@@H](N)C(=O)O`, which Potency is on record?
A: The Potency was “inactive”.

Q: For `OCc1ccccc1O`, which Potency is on record?
A: The Potency was “inactive”.

Q: For `CN1Cc2c(N)cccc2C(c2ccccc2)C1` (stereo not drawn), which Potency is on record?
A: Its Potency is “inactive”.

Q: With `Cc1ccc(/C(=C\CN2CCCC2)c2ccccn2)cc1` as the molecule, how does the Potency read?
A: The Potency was “inactive”.

Q: Which Potency does the source give for `COc1ccccc1N1CCN(CC(O)COc2cccc3ccccc23)CC1` (stereo not drawn) here?
A: The Potency was “inactive”.

Q: Which Potency does the source give for `Clc1ccc(CO/N=C(\Cn2ccnc2)c2ccc(Cl)cc2Cl)c(Cl)c1` here?
A: Its Potency is “inactive”.

Q: Which Potency does the source give for `CC(C)(C)C(=O)OCOC(=O)C1N2C(=O)CC2S(=O)(=O)C1(C)C` (stereo not drawn) here?
A: The Potency was “inactive”.

Q: For `C[C@@H]1CC[C@@]2(OC1)O[C@H]1C[C@H]3[C@@H]4CC[C@H]5C[C@@H](O)CC[C@]5(C)[C@H]4CC(=O)[C@]3(C)[C@H]1[C@@H]2C`, which activity change, negative = inhibition is on record?
A: The activity change, negative = inhibition was -9.4% [at 5.82 µM].

Q: Which Potency does the source give for `Cc1ccc(=O)n(-c2ccccc2)c1` here?
A: The Potency was “inactive”.

Q: With `Cc1cc(C)c(/C=C2\C(=O)Nc3ccccc32)[nH]1` as the molecule, how does the Potency read?
A: The Potency was “inactive”.

Q: Which Potency does the source give for `O=C(O)c1cccnc1Nc1cccc(C(F)(F)F)c1` here?
A: Its Potency is “inactive”.

Q: Which Potency does the source give for `C[C@@]12CCC[C@H]1[C@@H]1CC[C@H]3C[C@@H](O)CC[C@]3(C)[C@H]1CC2` here?
A: Its Potency is “inactive”.

Q: For `CO[C@@H]1[C@@H](O[C@@H]2O[C@H](C)[C@@H](O[C@H]3C[C@@](C)(O)[C@@H](O)[C@H](C)O3)[C@H](N(C)C)[C@H]2O)[C@@H](CC=O)C[C@@H](C)[C@@H](O[C@@H]2CC[C@H](N(C)C)[C@@H](C)O2)/C=C/C=C/C[C@@H](C)OC(=O)C[C@H]1OC(C)=O`, which Potency is on record?
A: The Potency was “inactive”.

Q: For `C[C@@H](CN(C)C)CN1c2ccccc2Sc2ccccc21`, which Potency is on record?
A: The Potency was “inactive”.

Q: For `c1ccc(CNCCNCc2ccccc2)cc1`, which Potency is on record?
A: The Potency was “inactive”.

Q: For `CCOC(=O)n1ccn(C)c1=S`, which Potency is on record?
A: The Potency was “inactive”.

Q: Which Potency does the source give for `CN1CCCCC1CCN1c2ccccc2Sc2ccc(S(C)=O)cc21` (stereo not drawn) here?
A: Its Potency is “inactive”.

Q: For `C=C1c2cccc(O)c2C(O)=C2C(=O)[C@]3(O)C(O)=C(C(N)=O)C(=O)[C@@H](N(C)C)[C@@H]3[C@@H](O)[C@H]12`, which Potency is on record?
A: Its Potency is “inactive”.

Q: Which Potency does the source give for `O=C(O)[C@H](O)[C@@H](O)[C@H](O[C@@H]1O[C@H](CO)[C@H](O)[C@H](O)[C@H]1O)[C@H](O)CO` here?
A: Its Potency is “inactive”.

Q: For `CNc1c2c(nn1C)CCCC2`, which Potency is on record?
A: The Potency was “inactive”.

Q: Which Potency does the source give for `NS(=O)(=O)c1cc2c(cc1Cl)NCNS2(=O)=O` here?
A: Its Potency is “inactive”.

Q: With `Nc1ccc(N=Nc2ccccc2)c(N)n1` as the molecule, how does the Potency read?
A: The Potency was “inactive”.

Q: Which Potency does the source give for `Cc1c(F)cc2c(=O)c(C(=O)O)cn3c2c1CCC3C` (stereo not drawn) here?
A: Its Potency is “inactive”.

Q: With `CCOc1ccc(C(=O)OCCN(CC)CC)cc1` as the molecule, how does the Potency read?
A: The Potency was “inactive”.

Q: Which Potency does the source give for `NC(=O)C1(N2CCCCC2)CCN(CCCC(=O)c2ccc(F)cc2)CC1` here?
A: Its Potency is “inactive”.

Q: Which Potency does the source give for `CCCCC(=O)O[C@]1(C(=O)CO)CC[C@H]2[C@@H]3CCC4=CC(=O)CC[C@]4(C)[C@H]3[C@@H](O)C[C@@]21C` here?
A: The Potency was “inactive”.

Q: For `C[C@]12C=CC(=O)C=C1CC[C@H]1[C@@H]3C[C@@H](O)[C@](O)(C(=O)CO)[C@@]3(C)C[C@H](O)[C@@]12F`, which Potency is on record?
A: The Potency was “inactive”.

Q: With `COC(=O)C1=C(C)NC(COC(N)=O)=C(C(=O)OC(C)C)C1c1cccc(Cl)c1Cl` (stereo not drawn) as the molecule, how does the Potency read?
A: Its Potency is “inactive”.

Q: Which Potency does the source give for `CCN(CC)CC(=O)Nc1c(C)cccc1C(=O)OC` here?
A: The Potency was “inactive”.

Q: With `Clc1ccc(C(Cn2ccnc2)OCc2ccc(Sc3ccccc3)cc2)c(Cl)c1` (stereo not drawn) as the molecule, how does the Potency read?
A: The Potency was “inactive”.

Q: For `CCN(CC)CCOc1ccc(Cc2ccccc2)cc1`, which Potency is on record?
A: The Potency was “inactive”.

Q: Which Potency does the source give for `c1ccc(CN(CC2=NCCN2)c2ccccc2)cc1` here?
A: Its Potency is “inactive”.

Q: With `NC1=NCC2c3ccccc3Cc3ccccc3N12` (stereo not drawn) as the molecule, how does the Potency read?
A: The Potency was “inactive”.

Q: With `Cc1c(C)c2c(c(C)c1OC(=O)CCC(=O)OCCO)CC[C@@](C)(CCC[C@H](C)CCC[C@H](C)CCCC(C)C)O2` as the molecule, how does the Potency read?
A: Its Potency is “inactive”.

Q: Which Potency does the source give for `C[C@H]1[C@H]2CC[C@H]3[C@@H]4CC=C5C[C@@H](N(C)C)CC[C@]5(C)[C@H]4CC[C@]23CN1C` here?
A: Its Potency is “inactive”.

Q: With `CCCC(=O)O[C@]1(C(=O)CC)CC[C@H]2[C@@H]3CCC4=CC(=O)CC[C@]4(C)[C@H]3[C@@H](O)C[C@@]21C` as the molecule, how does the Potency read?
A: The Potency was “inactive”.

Q: For `O=C1C(c2[nH]c3ccccc3c2O)=Nc2ccccc21`, which Potency is on record?
A: The Potency was “inactive”.

Q: Which Potency does the source give for `NC(=O)C(=O)N/N=C/c1ccc([N+](=O)[O-])o1` here?
A: Its Potency is “inactive”.

Assay: qHTS for Inhibitors of the Functional Ribonucleoprotein Complex (vRNP) of Lassa (LASV) Arenavirus: Viability assay - alamar blue signal for LASV Primary Screen (AID 1347083); note: nearly all actives have a fitted effect of over 80% in size
Conditions: cell viability, alamar blue fluorescence (LASV minigenome counter-screen); series mostly up to 57.5 µM

Q: For `CC(C)C[C@@H](N)C(=O)O`, which Potency is on record?
A: The Potency was “inactive”.

Q: For `OCc1ccccc1O`, which Potency is on record?
A: The Potency was “inactive”.

Q: With `CN1Cc2c(N)cccc2C(c2ccccc2)C1` (stereo not drawn) as the molecule, how does the Potency read?
A: Its Potency is “inactive”.

Q: With `Cc1ccc(/C(=C\CN2CCCC2)c2ccccn2)cc1` as the molecule, how does the Potency read?
A: The Potency was “inactive”.

Q: With `COc1ccccc1N1CCN(CC(O)COc2cccc3ccccc23)CC1` (stereo not drawn) as the molecule, how does the Potency read?
A: The Potency was “inactive”.

Q: With `Clc1ccc(CO/N=C(\Cn2ccnc2)c2ccc(Cl)cc2Cl)c(Cl)c1` as the molecule, how does the Potency read?
A: Its Potency is “inactive”.

Q: For `CC(C)(C)C(=O)OCOC(=O)C1N2C(=O)CC2S(=O)(=O)C1(C)C` (stereo not drawn), which Potency is on record?
A: Its Potency is “inactive”.

Q: For `C[C@@H]1CC[C@@]2(OC1)O[C@H]1C[C@H]3[C@@H]4CC[C@H]5C[C@@H](O)CC[C@]5(C)[C@H]4CC(=O)[C@]3(C)[C@H]1[C@@H]2C`, which activity change, negative = reduced viability is on record?
A: Its activity change, negative = reduced viability is -7.37% [at 5.82 µM].

Q: Which Potency does the source give for `Cc1ccc(=O)n(-c2ccccc2)c1` here?
A: The Potency was “inactive”.

Q: With `Cc1cc(C)c(/C=C2\C(=O)Nc3ccccc32)[nH]1` as the molecule, how does the Potency read?
A: The Potency was “inactive”.

Q: With `O=C(O)c1cccnc1Nc1cccc(C(F)(F)F)c1` as the molecule, how does the Potency read?
A: Its Potency is “inactive”.

Q: Which Potency does the source give for `C[C@@]12CCC[C@H]1[C@@H]1CC[C@H]3C[C@@H](O)CC[C@]3(C)[C@H]1CC2` here?
A: The Potency was “inactive”.

Q: With `CO[C@@H]1[C@@H](O[C@@H]2O[C@H](C)[C@@H](O[C@H]3C[C@@](C)(O)[C@@H](O)[C@H](C)O3)[C@H](N(C)C)[C@H]2O)[C@@H](CC=O)C[C@@H](C)[C@@H](O[C@@H]2CC[C@H](N(C)C)[C@@H](C)O2)/C=C/C=C/C[C@@H](C)OC(=O)C[C@H]1OC(C)=O` as the molecule, how does the Potency read?
A: Its Potency is “inactive”.

Q: With `C[C@@H](CN(C)C)CN1c2ccccc2Sc2ccccc21` as the molecule, how does the Potency read?
A: Its Potency is “inactive”.

Q: Which Potency does the source give for `c1ccc(CNCCNCc2ccccc2)cc1` here?
A: The Potency was “inactive”.

Q: Which Potency does the source give for `CCOC(=O)n1ccn(C)c1=S` here?
A: The Potency was “inactive”.

Q: With `CN1CCCCC1CCN1c2ccccc2Sc2ccc(S(C)=O)cc21` (stereo not drawn) as the molecule, how does the Potency read?
A: Its Potency is “inactive”.

Q: With `C=C1c2cccc(O)c2C(O)=C2C(=O)[C@]3(O)C(O)=C(C(N)=O)C(=O)[C@@H](N(C)C)[C@@H]3[C@@H](O)[C@H]12` as the molecule, how does the Potency read?
A: The Potency was “inactive”.

Q: With `O=C(O)[C@H](O)[C@@H](O)[C@H](O[C@@H]1O[C@H](CO)[C@H](O)[C@H](O)[C@H]1O)[C@H](O)CO` as the molecule, how does the Potency read?
A: The Potency was “inactive”.

Q: With `CNc1c2c(nn1C)CCCC2` as the molecule, how does the Potency read?
A: Its Potency is “inactive”.

Q: Which Potency does the source give for `NS(=O)(=O)c1cc2c(cc1Cl)NCNS2(=O)=O` here?
A: The Potency was “inactive”.

Q: Which Potency does the source give for `Nc1ccc(N=Nc2ccccc2)c(N)n1` here?
A: Its Potency is “inactive”.

Q: Which Potency does the source give for `Cc1c(F)cc2c(=O)c(C(=O)O)cn3c2c1CCC3C` (stereo not drawn) here?
A: Its Potency is “inactive”.

Q: For `CCOc1ccc(C(=O)OCCN(CC)CC)cc1`, which Potency is on record?
A: Its Potency is “inactive”.

Q: With `NC(=O)C1(N2CCCCC2)CCN(CCCC(=O)c2ccc(F)cc2)CC1` as the molecule, how does the Potency read?
A: The Potency was “inactive”.

Q: Which Potency does the source give for `CCCCC(=O)O[C@]1(C(=O)CO)CC[C@H]2[C@@H]3CCC4=CC(=O)CC[C@]4(C)[C@H]3[C@@H](O)C[C@@]21C` here?
A: Its Potency is “inactive”.

Q: With `C[C@]12C=CC(=O)C=C1CC[C@H]1[C@@H]3C[C@@H](O)[C@](O)(C(=O)CO)[C@@]3(C)C[C@H](O)[C@@]12F` as the molecule, how does the Potency read?
A: Its Potency is “inactive”.

Q: With `COC(=O)C1=C(C)NC(COC(N)=O)=C(C(=O)OC(C)C)C1c1cccc(Cl)c1Cl` (stereo not drawn) as the molecule, how does the Potency read?
A: The Potency was “inactive”.

Q: For `CCN(CC)CC(=O)Nc1c(C)cccc1C(=O)OC`, which Potency is on record?
A: The Potency was “inactive”.

Q: With `Clc1ccc(C(Cn2ccnc2)OCc2ccc(Sc3ccccc3)cc2)c(Cl)c1` (stereo not drawn) as the molecule, how does the Potency read?
A: Its Potency is “inactive”.

Q: For `CCN(CC)CCOc1ccc(Cc2ccccc2)cc1`, which Potency is on record?
A: The Potency was “inactive”.

Q: With `c1ccc(CN(CC2=NCCN2)c2ccccc2)cc1` as the molecule, how does the Potency read?
A: The Potency was “inactive”.

Q: For `NC1=NCC2c3ccccc3Cc3ccccc3N12` (stereo not drawn), which Potency is on record?
A: Its Potency is “inactive”.

Q: Which Potency does the source give for `Cc1c(C)c2c(c(C)c1OC(=O)CCC(=O)OCCO)CC[C@@](C)(CCC[C@H](C)CCC[C@H](C)CCCC(C)C)O2` here?
A: Its Potency is “inactive”.

Q: With `C[C@H]1[C@H]2CC[C@H]3[C@@H]4CC=C5C[C@@H](N(C)C)CC[C@]5(C)[C@H]4CC[C@]23CN1C` as the molecule, how does the Potency read?
A: The Potency was “inactive”.

Q: With `CCCC(=O)O[C@]1(C(=O)CC)CC[C@H]2[C@@H]3CCC4=CC(=O)CC[C@]4(C)[C@H]3[C@@H](O)C[C@@]21C` as the molecule, how does the Potency read?
A: Its Potency is “inactive”.

Q: Which Potency does the source give for `O=C1C(c2[nH]c3ccccc3c2O)=Nc2ccccc21` here?
A: Its Potency is “inactive”.

Q: Which Potency does the source give for `NC(=O)C(=O)N/N=C/c1ccc([N+](=O)[O-])o1` here?
A: Its Potency is “inactive”.
